{"source": "PubChem BioAssay AID1259421", "about": "(Broad Institute, 2018)", "note": "Values joined by “and” are separate entries in the source; they are usually repeats but may differ in a detail not shown here. Equal values may be shown once. Hit rate of the full screen: of about 6,400 compounds, about 610 (9.5%) were called active. The sample holds actives, similar compounds and a random draw of the others, so the mix is not that of the screen. Cut-off read from the data, not from the text of the source: active = activity change below about -70%; inconclusive = no clear call, values can overlap the other calls; inactive = above that. Some compounds were tested as several samples or in several runs, with calls that do not always agree."}
{"assay": "T. gondii ME49Luc in HeLa cells, luciferase assay, 72 h, no IFN-y (AID 1259421)", "details": "stronger effect = lower value, concentration not given here"}
{"smiles": "CCCCC(=O)O[C@]1(C(=O)CO)[C@@H](C)CC2C3CCC4=CC(=O)C=C[C@]4(C)[C@@]3(F)C(O)C[C@@]21C", "note": "(stereo partly drawn)", "activity change, negative = inhibition": "1.05% (inactive)"}
{"smiles": "Cc1c[nH]c(=O)n(CCCN2CCN(c3ccccc3OCC(F)(F)F)CC2)c1=O", "activity change, negative = inhibition": "2.85% (inactive) and 2.68% (inactive)"}
{"smiles": "C[C@H]1CC[C@@]2(OC1)O[C@H]1C[C@H]3[C@@H]4CC[C@@H]5C[C@@H](O)CC[C@]5(C)[C@H]4CC[C@]3(C)[C@H]1[C@@H]2C", "activity change, negative = inhibition": "10.8% (inactive)"}
{"smiles": "Clc1cccc(C=NC=Nc2cccc(Cl)c2)c1", "activity change, negative = inhibition": "-3.22% (inactive)"}
{"smiles": "CC(=O)Nc1nc(C)c(-c2ccc(Cl)c(S(=O)(=O)NCCO)c2)s1", "activity change, negative = inhibition": "-78.9% (active)"}
{"smiles": "CC(C)C[C@H](NC(=O)[C@@H](NC(=O)c1cccc(-c2ccccc2)n1)[C@@H](C)O)B(O)O", "activity change, negative = inhibition": "-75.2% (active) and -70.7% (active)"}
{"smiles": "c1ccc(Oc2cccnc2)cc1", "activity change, negative = inhibition": "5.26% (inactive)"}
{"smiles": "CCN(CC)Cc1ccc2cc(COC(=O)Nc3ccc(C(=O)NO)cc3)ccc2c1", "activity change, negative = inhibition": "-81.2% (active)"}
{"smiles": "COc1cc([C@@H]2c3cc4c(cc3C(O[C@@H]3O[C@@H]5CO[C@@H](c6cccs6)OC5[C@H](O)[C@H]3O)C3COC(=O)[C@@H]32)OCO4)cc(OC)c1O", "note": "(stereo partly drawn)", "activity change, negative = inhibition": "-79.4% (active)"}
{"smiles": "CC(O)CCCCn1c(=O)c2c(ncn2C)n(C)c1=O", "note": "(stereo not drawn)", "activity change, negative = inhibition": "-6.61% (inactive)"}
{"smiles": "Cc1[nH]nc2ccc(-c3cncc(OC[C@@H](N)Cc4ccccc4)c3)cc12", "activity change, negative = inhibition": "-82.2% (active)"}
{"smiles": "COc1cccc2c1C(=O)c1c(O)c3c(c(O)c1C2=O)C[C@@](O)(C(=O)CO)C[C@@H]3O[C@H]1C[C@H](N)[C@@H](O)[C@H](C)O1", "activity change, negative = inhibition": "-80.9% (active)"}
{"smiles": "COC(=O)C(c1ccccc1Cl)N1CCc2sccc2C1", "note": "(stereo not drawn)", "activity change, negative = inhibition": "6.54% (inactive)"}
{"smiles": "CCc1nc(-c2cccc(C)c2)c(-c2ccnc(NC(=O)c3ccccc3)c2)s1", "activity change, negative = inhibition": "-91.2% (active)"}
{"smiles": "CCNC(=O)[C@H]1O[C@@H](n2cnc3c(N)nc(NCCc4ccc(CCC(=O)O)cc4)nc32)[C@@H](O)[C@@H]1O", "activity change, negative = inhibition": "9.76% (inactive)"}
{"smiles": "C[C@@H]1C(=O)O[C@H]2[C@H](O)C34[C@H]5C[C@@H](C(C)(C)C)[C@]36[C@@H](OC(=O)[C@@H]6O)O[C@]4(C(=O)O5)[C@@]12O", "note": "(stereo partly drawn)", "activity change, negative = inhibition": "5.38% (inactive)"}
{"smiles": "CC(C)NC[C@@H](O)c1ccc(NS(C)(=O)=O)cc1", "activity change, negative = inhibition": "2.38% (inactive)"}
{"smiles": "Oc1cc2c(c(Cl)c1O)CCNC[C@@H]2c1ccccc1", "activity change, negative = inhibition": "-18.1% (inactive)"}
{"smiles": "C[C@H]1CC2C([C@@H](O)C[C@@]3(C)C2CC[C@]3(O)C(=O)COC(=O)CCC(=O)O)[C@@]2(C)C=CC(=O)C=C12", "note": "(stereo partly drawn)", "activity change, negative = inhibition": "5.48% (inactive) and 3.76% (inactive)"}
{"smiles": "COC(=O)[C@H](Cc1ccc([N+](=O)[O-])cc1)NC(=O)c1cccc2ccccc12", "activity change, negative = inhibition": "3.56% (inactive)"}
{"smiles": "O=C(O)CSc1nnc(Br)n1-c1ccc(C2CC2)c2ccccc12", "activity change, negative = inhibition": "0.38% (inactive)"}
{"smiles": "CC(C)CC1C(=O)N2CCCC2C2(O)OC(NC(=O)C3C=C4c5cccc6[nH]c(Br)c(c56)CC4N(C)C3)(C(C)C)C(=O)N12", "note": "(stereo not drawn)", "activity change, negative = inhibition": "18.4% (inactive)"}
{"smiles": "COc1ccc(C(=O)c2ccc(C)cc2)c(O)c1", "activity change, negative = inhibition": "154% (inactive) and 98.7% (inactive)"}
{"smiles": "CCCCCCCCCCCCCCOS(=O)(=O)O", "activity change, negative = inhibition": "8.96% (inactive)"}
{"smiles": "NC(=O)Nc1sc(-c2ccc(F)cc2)cc1C(N)=O", "activity change, negative = inhibition": "12.6% (inactive)"}
{"smiles": "CCc1ccccc1OC[C@@H](O)CN[C@H]1CCCc2ccccc21", "activity change, negative = inhibition": "23.1% (inactive) and 15.7% (inactive)"}
{"smiles": "OCCN1CCN(CCCN2c3ccccc3Sc3ccc(C(F)(F)F)cc32)CC1", "activity change, negative = inhibition": "-60% (inactive) and -63.7% (inactive)"}
{"smiles": "CC(C)O.CC(C)O.CC(C)O.[In]", "activity change, negative = inhibition": "12.3% (inactive)"}
{"smiles": "CCOc1ccn(-c2ccc(F)cc2)c(=O)c1C(=O)Nc1ccc(Oc2ccnc(N)c2Cl)c(F)c1", "activity change, negative = inhibition": "0.966% (inactive)"}
{"smiles": "COc1cc(/C=C(/C#N)C(N)=O)cc(CSc2nc3ccccc3s2)c1O", "activity change, negative = inhibition": "0.785% (inactive)"}
{"smiles": "COC(=O)C[C@H]1C(C)(C)C(=O)[C@@H]2CC3=C4CC(=O)O[C@@H](c5ccoc5)[C@]4(C)CCC3[C@@]1(C)C2=O", "note": "(stereo partly drawn)", "activity change, negative = inhibition": "-15.9% (inactive)"}
{"smiles": "NS(=O)(=O)c1ccc(N=Cc2c(O)[nH]c3ccccc23)cc1", "activity change, negative = inhibition": "13.4% (inactive)"}
{"smiles": "CCC[C@@H]1C[C@@H](C(=O)N[C@@H]([C@H]2O[C@H](SC)[C@H](O)[C@@H](O)[C@@H]2O)[C@@H](C)O)N(C)C1", "activity change, negative = inhibition": "0.0317% (inactive)"}
{"smiles": "CCC(CC)(NC(=O)C(C)C)C(=O)N[C@@H](CCCN=C(N)N)C(=O)NC1(C(=O)NC(c2ccc(F)cc2)c2ccc(F)cc2)CCCC1", "activity change, negative = inhibition": "12.8% (inactive)"}
{"smiles": "CC(=O)[C@H]1CCC2C3CC=C4C[C@@H](OC(=O)CCC(=O)O)CC[C@]4(C)C3CC[C@@]21C", "note": "(stereo partly drawn)", "activity change, negative = inhibition": "4.41% (inactive) and 6.51% (inactive)"}
{"smiles": "CCCC(=O)Nc1ncnc2c1ncn2C1OC2COP(=O)(O)OC2C1OC(=O)CCC", "note": "(stereo not drawn)", "activity change, negative = inhibition": "6.24% (inactive)"}
{"smiles": "Fc1cc(-c2cccc3ncc(-c4cnn(C5CCNCC5)c4)nc23)cc(F)c1CN1CCOCC1", "activity change, negative = inhibition": "6.9% (inactive)"}
{"smiles": "CC[C@H](C)n1cc(C)c2c(C(=O)NCc3c(C)cc(C)[nH]c3=O)cc(-c3ccc(N4CCNCC4)nc3)cc21", "activity change, negative = inhibition": "1.27% (inactive)"}
{"smiles": "CN1CCc2ccccc2Cc2[nH]c3ccccc3c2CC1", "activity change, negative = inhibition": "12.1% (inactive)"}
{"smiles": "CCOC(CN1CCN(CC(C)C(=O)c2ccccc2)CC1)c1ccccc1", "note": "(stereo not drawn)", "activity change, negative = inhibition": "31.9% (inactive)"}
{"smiles": "Cn1cnc2nc(NCCO)nc(NCc3ccccc3)c21", "activity change, negative = inhibition": "-3.03% (inactive)"}
{"smiles": "CC(C)(C)CC(C)(C)c1ccc(OCCOCC[N+](C)(C)Cc2ccccc2)cc1", "activity change, negative = inhibition": "-84.1% (active) and 4.83% (inactive)"}
{"smiles": "O=C(NC1CCN(Cc2ccccc2)CC1)c1ccc(I)cc1", "activity change, negative = inhibition": "21.8% (inactive) and 21.3% (inactive)"}
{"smiles": "CC(CCCCC(=O)Nc1ccc(C(F)(F)F)cc1)NCCc1cnc[nH]1", "note": "(stereo not drawn)", "activity change, negative = inhibition": "-0.447% (inactive) and -3.16% (inactive)"}
{"smiles": "C=CC(C)(O)CCC=C(C)C", "note": "(stereo not drawn)", "activity change, negative = inhibition": "11.3% (inactive)"}
{"smiles": "CCCCCOC(=O)Nc1nc(=O)n([C@@H]2O[C@H](C)[C@@H](O)[C@H]2O)cc1F", "activity change, negative = inhibition": "-63.1% (inactive) and -62.7% (inactive)"}
{"smiles": "COc1cc([C@@H]2c3cc4c(cc3[C@@H](O[C@@H]3O[C@@H]5CO[C@@H](c6cccs6)O[C@H]5[C@H](O)[C@H]3O)[C@H]3COC(=O)[C@H]23)OCO4)cc(OC)c1O", "activity change, negative = inhibition": "-72.9% (active)"}
{"smiles": "c1ccc2[nH]c(-c3nc4ccccc4[nH]3)nc2c1", "activity change, negative = inhibition": "156% (inactive)"}
{"smiles": "CCNC(=O)CCC(N)C(=O)O", "note": "(stereo not drawn)", "activity change, negative = inhibition": "15.2% (inactive)"}
{"smiles": "Cc1ccc2ccc3ccc(C)nc3c2n1", "activity change, negative = inhibition": "-94.5% (active)"}
{"smiles": "CCOC(=O)/C(=N/O)c1csc(N)n1", "activity change, negative = inhibition": "7.65% (inactive)"}
{"smiles": "CCC(=O)NC1CCc2cccc(OC)c2C1", "note": "(stereo not drawn)", "activity change, negative = inhibition": "4.71% (inactive) and 6.93% (inactive)"}
{"smiles": "CC1CC2C3CCC4=CC(=O)C=CC4(C)C3(F)C(O)CC2(C)C1(O)C(=O)CO", "note": "(stereo not drawn)", "activity change, negative = inhibition": "-10.3% (inactive)"}
{"smiles": "O=c1[nH]c(=O)n([C@H]2C[C@H](O)[C@@H](CO)O2)cc1C(F)(F)F", "activity change, negative = inhibition": "-19.7% (inactive) and 1.85% (inactive)"}
{"smiles": "COC(=O)N(C)c1c(N)nc(-c2nn(Cc3ccccc3F)c3ncccc23)nc1N", "activity change, negative = inhibition": "2.65% (inactive)"}
{"smiles": "COc1cnc(-n2cnc(C)n2)c2[nH]cc(C(=O)C(=O)N3CCN(C(=O)c4ccccc4)CC3)c12", "activity change, negative = inhibition": "22.1% (inactive)"}
{"smiles": "CNC(=O)c1ccc(C)c(-n2c(C)cc(OCc3ccc(F)cc3F)c(Br)c2=O)c1", "activity change, negative = inhibition": "9.8% (inactive)"}
{"smiles": "Cc1cccc(/C=C/c2ccccc2)n1", "activity change, negative = inhibition": "35.7% (inactive)"}
{"smiles": "CCCCCCCCCCCCCCCC[n+]1ccccc1", "activity change, negative = inhibition": "-12.3% (inactive) and -82.5% (active)"}
{"smiles": "CC(=O)c1cc([N+](=O)[O-])c(Sc2cccc(Cl)c2Cl)s1", "activity change, negative = inhibition": "14.1% (inactive)"}
{"smiles": "CC(C)n1nc(-c2ccc3oc(N)nc3c2)c2c(N)ncnc21", "activity change, negative = inhibition": "-74.3% (active)"}
{"smiles": "OC1O[C@@H]2COC(c3ccccc3)O[C@H]2[C@H](O)[C@H]1O", "note": "(stereo partly drawn)", "activity change, negative = inhibition": "36.7% (inactive)"}
{"smiles": "O=c1cc(-c2ccccc2O)oc2cc(O)ccc12", "activity change, negative = inhibition": "190% (inactive)"}
{"smiles": "CN1C2CC[C@@H]1CC(OC(=O)[C@H](CO)c1ccccc1)C2", "note": "(stereo partly drawn)", "activity change, negative = inhibition": "5% (inactive)"}
{"smiles": "Cc1onc(-c2ccccc2)c1C(=O)NC1C(=O)N2[C@@H]1SC(C)(C)[C@@H]2C(=O)O", "note": "(stereo partly drawn)", "activity change, negative = inhibition": "8.03% (inactive)"}
{"smiles": "COc1ccccc1OC(=O)C(C)c1ccc(CC(C)C)cc1", "note": "(stereo not drawn)", "activity change, negative = inhibition": "-39.2% (inactive)"}
{"smiles": "C=CCN1CCN(c2nc3ccccc3nc2C#N)CC1", "activity change, negative = inhibition": "-7.28% (inactive) and 5.54% (inactive)"}
{"smiles": "O=C1NC(=O)/C(=C\\c2ccc(-c3ccc(F)cc3)o2)S1", "activity change, negative = inhibition": "32.3% (inactive)"}
{"smiles": "O=C(O)CC/C=C/CC1COC(c2ccccc2Cl)OC1c1ccccc1O", "note": "(stereo not drawn)", "activity change, negative = inhibition": "11.4% (inactive)"}
{"smiles": "FC(F)(F)c1ccccc1-n1ccnc1", "activity change, negative = inhibition": "-1.27% (inactive)"}
{"smiles": "COc1cc(NS(C)(=O)=O)ccc1Cc1c2ccccc2nc2ccccc12", "activity change, negative = inhibition": "-78.8% (active)"}
{"smiles": "CC(C)(C)n1nc(-c2cccc3ccccc23)c2c(N)ncnc21", "activity change, negative = inhibition": "-64.8% (inactive) and -76.3% (active)"}
{"smiles": "CN1N=C(C(N)=O)CCC1=O", "activity change, negative = inhibition": "5.39% (inactive)"}
